Records with an inconclusive call do not appear. The source holds several records for some structures; these can differ, active in one and inactive in another. Activity calls are given as the source filed them. The calls were made as follows, unless noted: active = hit-call score of the fitted dose curve at least 0.9, where 1 is the maximum; inconclusive = response in the unintended direction; inactive = score below 0.9.

Test [1] deals with Cellular tumor antigen p53 (Homo sapiens) (UniProt P04637). The experiment in a line: TOX21_p53_BLA_p4_ratio: Tox21 HCT-116 p53 Agonism Beta-lactamase Assay, Ratio, Phase 4 (AID 2283601). The procedure, abridged: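 Signal is the blue/green (460nm/530nm) ratio of cleaved versus uncleaved CCF4-AM substrate, read after 2 h substrate loading. Cells were HCT116 carrying the p53-responsive beta-lactamase reporter, dosed 16 h at 37C, 5% CO2; CellTiter-Glo measured in parallel.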

The nature of test [2]: Tanguay_ZF_120hpf_MORT_legacy: (Legacy) Oregon State University Tanguay Lab 120 Hour Post-fertilization zebrafish Assay for Mortality (AID 2283633).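 As to AC50: fitted as increase in binary mortality versus DMSO negative control.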 The method, boiled down:
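5D WT zebrafish, chorion removed 4 hpf; 1 embryo/well from 6 hpf; static exposure to 120 hpf, 28C, dark, sealed. Final DMSO 0.64%. Readout: binary mortality, brightfield, 24 + 120 hpf; DMSO as negative control.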

Test [3] is described as follows: Tanguay_ZF_120hpf_YSE_legacy: (Legacy) Oregon State University Tanguay Lab 120 Hour Post-fertilization zebrafish Assay for Yolk Sac Edema (AID 2283634).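 As to AC50: actives raise the incidence of yolk sac edema above the DMSO baseline.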 The procedure, abridged: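 Dechorionate (pronase, 4 hpf) → place one 6 hpf embryo per well → static compound exposure, sealed and foil-covered, 28C, to 120 hpf → record yolk sac edema as present or absent. Final DMSO 0.64%.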

Test [4] is described as follows: Tanguay_ZF_120hpf_AXIS_legacy: (Legacy) Oregon State University Tanguay Lab 120 Hour Post-fertilization zebrafish Assay for Body Axis Malformation (AID 2283635).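 As to AC50: potency for an increased fraction of larvae scored with body axis malformation.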 The method, boiled down: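 Chorion is removed with pronase at 4 hpf, then single 6 hpf embryos are dosed (final DMSO 0.64%) and held statically at 28C in sealed, foil-covered plates. At 120 hpf body axis malformation is recorded as present or absent.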

A short description of test [5]: Tanguay_ZF_120hpf_EYE_legacy: (Legacy) Oregon State University Tanguay Lab 120 Hour Post-fertilization zebrafish Assay for Eye Malformation (AID 2283636). The procedure, abridged: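 Read-out is binary presence or absence of eye malformation, scored by brightfield microscopy at 120 hpf. Single larvae were exposed from 6 hpf in embryo medium containing 0.64% DMSO, with DMSO as baseline.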

The nature of test [6]: Tanguay_ZF_120hpf_SNOU_legacy: (Legacy) Oregon State University Tanguay Lab 120 Hour Post-fertilization zebrafish Assay for Snout Malformation (AID 2283637). The method, boiled down: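 Snout malformation read as a yes/no call on brightfield images of 120 hpf larvae (Tropical 5D strain). Static exposure began at 6 hpf on dechorionated embryos in 0.64% DMSO, with gain of signal analysed versus DMSO controls.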

Test [7] in a line: Tanguay_ZF_120hpf_JAW_legacy: (Legacy) Oregon State University Tanguay Lab 120 Hour Post-fertilization zebrafish Assay for Jaw Malformation (AID 2283638).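 As to AC50: active means more embryos with jaw malformation than DMSO controls.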 The method, boiled down: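 Steps: dechorionate 4 hpf embryos (pronase); plate 1/well at 6 hpf; add test chemical, 0.64% DMSO final; seal, cover, hold at 28C statically to 120 hpf; score jaw defect presence/absence microscopically. Dead embryos not scored.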

Test [8] is described as follows: Tanguay_ZF_120hpf_OTIC_legacy: (Legacy) Oregon State University Tanguay Lab 120 Hour Post-fertilization zebrafish Assay for Otic Vesicle Malformation (AID 2283639). The procedure, abridged:
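Otic vesicle malformation is read as a yes/no morphology call at 120 hpf. Exposure is static at 28C with 0.64% (vol/vol) DMSO; embryos that die are excluded from non-mortality endpoints.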

A short description of test [9]: Tanguay_ZF_120hpf_PE_legacy: (Legacy) Oregon State University Tanguay Lab 120 Hour Post-fertilization zebrafish Assay for Pericardial Edema (AID 2283640).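 As to AC50: potency for increased incidence of pericardial edema versus DMSO baseline.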 The method, boiled down:
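Embryos from wild-type 5D adults were staged, then dosed in 0.64% DMSO. They were kept sealed in the dark at 28C until 120 hpf. Pericardial edema was then recorded as present or absent.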

A short description of test [10]: Tanguay_ZF_120hpf_SOMI_legacy: (Legacy) Oregon State University Tanguay Lab 120 Hour Post-fertilization zebrafish Assay for Somite Malformation (AID 2283647). The procedure, abridged:
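Read-out: presence or absence of somite malformation in 120 hpf larvae, gain-of-signal relative to DMSO baseline. Embryos lacked chorion (pronase, 4 hpf) and were exposed statically from 6 hpf at 28C; dead larvae not scored.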

A short description of test [11]: Tanguay_ZF_120hpf_PFIN_legacy: (Legacy) Oregon State University Tanguay Lab 120 Hour Post-fertilization zebrafish Assay for Pectoral Fin Malformation (AID 2283648).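 Also: each larva judged yes or no for fin defect by brightfield with dead larvae skipped.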 The method, boiled down: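 5D WT zebrafish; pronase dechorionation 4 hpf; 1 embryo/well at 6 hpf; static exposure to 120 hpf, 28C, sealed, foil-covered; final DMSO 0.64% v/v; 5 uM trimethyltin chloride positive control; fin defect scored yes/no.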

A short description of test [12]: Tanguay_ZF_120hpf_CFIN_legacy: (Legacy) Oregon State University Tanguay Lab 120 Hour Post-fertilization zebrafish Assay for Caudal Fin Malformation (AID 2283649). The method, boiled down: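 Binary presence or absence of caudal fin malformation at 120 hpf, read by brightfield microscopy, with DMSO as baseline. Larvae came from 5D wild-type embryos exposed statically from 6 hpf at 28C after pronase dechorionation.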

The nature of test [13]: Tanguay_ZF_120hpf_PIG_legacy: (Legacy) Oregon State University Tanguay Lab 120 Hour Post-fertilization zebrafish Assay for Pigmentation Malformation (AID 2283650). The method, boiled down: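 Pronase dechorionation at 4 hpf; embryos plated at 6 hpf, one per well; static exposure, sealed and foil-covered, 28C, to 120 hpf; pigmentation read by brightfield, binary; DMSO 0.64% baseline, 5uM trimethyltin chloride positive control.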

Test [14] is described as follows: Tanguay_ZF_120hpf_SWIM_legacy: (Legacy) Oregon State University Tanguay Lab 120 Hour Post-fertilization zebrafish Assay for Swim Bladder Malformation (AID 2283654).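 Also: swim bladder malformation in each larva scored yes or no under brightfield.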 The method, boiled down:
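Embryos lacking chorions were exposed individually and statically to test chemical from 6 to 120 hpf at 28C, with 0.64% DMSO as vehicle. At 120 hpf, swim bladder malformation was recorded as present or absent by brightfield microscopy.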

A short description of test [15]: Tanguay_ZF_120hpf_TRUN_legacy: (Legacy) Oregon State University Tanguay Lab 120 Hour Post-fertilization zebrafish Assay for Truncated Body (AID 2283655). The method, boiled down:
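Truncated body is recorded as a binary endpoint at 120 hpf by brightfield imaging of wild-type 5D larvae. Exposure runs statically from 6 hpf at 28C with 0.64% DMSO; embryos dying earlier are not scored.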

Test [16] in a line: Tanguay_ZF_120hpf_NC_legacy: (Legacy) Oregon State University Tanguay Lab 120 Hour Post-fertilization zebrafish Assay for Notochord and Tail Malformation (AID 2283656). The procedure, abridged:
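Dechorionated 5D zebrafish, 1/well from 6 hpf; static exposure to 120 hpf, 28C, sealed, dark; final DMSO 0.64% v/v. NC scored binary (present/absent); dead embryos not scored. Fit vs DMSO baseline, gain direction.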

A short description of test [17]: Tanguay_ZF_120hpf_BRAI_legacy: (Legacy) Oregon State University Tanguay Lab 120 Hour Post-fertilization zebrafish Assay for Brain Malformation (AID 2283641). The procedure, abridged:
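Wild-type 5D larvae, static waterborne exposure to 120 hpf, 28C, 0.64% v/v DMSO. Brightfield scoring of brain defects, binary; dead embryos excluded. Positive ctrl 5uM trimethyltin chloride.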

Test [18] can be described thus: Tanguay_ZF_120hpf_CIRC_legacy: (Legacy) Oregon State University Tanguay Lab 120 Hour Post-fertilization zebrafish Assay for Circulatory Malformation (AID 2283651). The method, boiled down: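 Using wild-type Tropical 5D zebrafish, we exposed dechorionated embryos from 6 to 120 hpf in embryo medium with 0.64% DMSO. Circulatory defects were scored as present or absent; 5uM trimethyltin chloride served as positive control.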

Read-out in test [19]: kallikrein-3 (KLK3), KLK3 (gene 354)
The experiment in a line: LTEA_HepaRG_KLK3: Life Technologies and Expression Analysis (LTEA) Assay for kallikrein-3 (KLK3) using HepaRG (AID 2283652; active = hit-call score of the fitted dose curve at least 0.9, where 1 is the maximum; inactive = score below 0.9). Particulars: mRNA level, 48 h; actives raise or lower the signal. The method, boiled down:
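Differentiated human HepaRG cells in serum-free induction medium exposed 48 h in duplicate, eight-point half-log series from 100 uM in 0.5% DMSO. KLK3 mRNA by qRT-PCR, normalised to ACTB, GAPDH, POLR2A; bidirectional fit versus DMSO.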

Read-out in test [20]: solute carrier (SLC22A6), SLC22A6 (gene 9356)
The experiment in a line: LTEA_HepaRG_SLC22A6: Life Technologies and Expression Analysis (LTEA) Assay for solute carrier (SLC22A6) using HepaRG (AID 2283653; active = hit-call score of the fitted dose curve at least 0.9, where 1 is the maximum; inactive = score below 0.9). Particulars: mRNA level, 48 h; actives raise or lower the signal. The procedure, abridged:
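Read-out is SLC22A6 transcript level by qRT-PCR, normalised to three housekeeping genes and fitted for gain or loss relative to 0.5% DMSO vehicle. Human HepaRG cells received chemicals at up to 100 uM for 48 h.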

Chain of Cellular tumor antigen p53 (Homo sapiens) (P04637 whole entry, looked up): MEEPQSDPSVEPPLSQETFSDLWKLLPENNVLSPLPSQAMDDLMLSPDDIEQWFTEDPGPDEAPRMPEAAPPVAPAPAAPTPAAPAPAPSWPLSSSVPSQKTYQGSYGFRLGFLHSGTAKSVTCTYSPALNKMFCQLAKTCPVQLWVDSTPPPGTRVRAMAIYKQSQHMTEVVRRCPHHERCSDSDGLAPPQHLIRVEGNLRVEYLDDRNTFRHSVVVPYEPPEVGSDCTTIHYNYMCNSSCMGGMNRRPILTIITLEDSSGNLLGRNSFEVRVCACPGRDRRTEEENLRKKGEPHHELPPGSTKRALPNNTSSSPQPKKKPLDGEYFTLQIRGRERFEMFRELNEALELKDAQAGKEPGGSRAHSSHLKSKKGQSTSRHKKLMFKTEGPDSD

In the case of `COC(=O)NC(=S)Nc1ccccc1NC(=S)NC(=O)OC`, the result in test [1], in [2], in test [4], in test [5], in test [7] and in test [8] was inactive. Also, the result in [10], in test [11], in test [12], in [13], in [14] and in test [15] was inactive. Also, the call in [16] was inactive. Further, the half-maximal activity concentration (AC50) was 47.7 µM (active) in test [3], 50.3 µM (active) in test [6] and 52.6 µM (active) in [9].
As for `COP(=S)(OC)Oc1ccc([N+](=O)[O-])c(C)c1`, the outcome in test [1], in [2], in test [3], in [4], in test [5] and in test [6] was inactive. Moreover, the result in [7], in [8], in test [9], in [17], in [10] and in test [11] was inactive. The result in test [12], in test [13], in [18], in test [14], in test [15] and in [16] was inactive.
With `O=C1C2CC=CCC2C(=O)N1SC(Cl)(Cl)Cl` (stereo not drawn), the AC50 in test [1] is 10.3 µM (active); in test [2] it was 25.1 µM (active). In addition, the outcome in test [1], in [3], in [4], in test [6], in test [7] and in test [8] was inactive. The call in [9], in test [17], in test [10], in test [11], in test [12] and in [13] was inactive. The compound was classed as inactive in test [18], in test [14] and in [15].
Consider `CC(C)Oc1cccc(NC(=O)c2ccccc2C(F)(F)F)c1`, for which the result in test [1], in test [2], in test [4], in [8], in test [10] and in test [11] was inactive. Besides, the compound was classed as inactive in test [12], in [13], in [18], in test [19], in [20] and in test [14]. Besides, the call in [15] was inactive. The AC50 in test [3] is 48.7 µM (active); in [5], 15.5 µM (active); in [6], 50.4 µM (active); in test [7] it was 40.4 µM (active); in test [9], 48.1 µM (active); in test [17], 38.3 µM (active).
For the compound `CCN(CC)c1nc(C)cc(OP(=S)(OC)OC)n1`, the result in [1], in test [2], in test [3], in test [4], in test [5] and in test [6] was inactive. Also, the compound was called inactive in [7], in test [8], in [9], in test [17], in test [10] and in test [11]. Moreover, the call in test [12], in test [13], in test [14], in test [15] and in test [16] was inactive.
In the case of `N#Cc1c[nH]cc1-c1cccc2c1OC(F)(F)O2`, the AC50 in test [1] is 6.17 µM (active); in [2], 25.9 µM (active). The call in test [3], in test [4], in [5], in test [6], in [7] and in test [9] was inactive. For the same compound, the result in test [17], in test [10], in test [11], in test [12], in test [13] and in test [18] was inactive. Also, the compound was classed as inactive in [14] and in [15].
Regarding `CCN(CC)C(=O)C(C)Oc1cccc2ccccc12` (stereo not drawn), the result in test [1], in test [2], in test [4], in test [5], in [6] and in [7] was inactive. Further, the call in test [8], in test [9], in test [17], in [10], in [11] and in [12] was inactive. Besides, the result in [13], in test [18], in test [14], in test [15] and in test [16] was inactive. Moreover, the AC50 in test [3] is 55 µM (active).
Consider `CC1(C)C(C=C(Cl)Cl)C1C(=O)OC(C#N)c1cccc(Oc2ccccc2)c1` (stereo not drawn), for which the outcome in test [1], in [2], in test [8], in [17], in test [12] and in test [13] was inactive. Besides, the call in [18], in test [14] and in [15] was inactive. Besides, the AC50 in [3] was 1.7 µM (active); in test [4] it was 1.23 µM (active); in [5], 1.82 µM (active); in [6], 1.53 µM (active); in [7], 1.66 µM (active); in [9], 1.66 µM (active). In addition, the AC50 in test [10] was 1.86 µM (active); in [11], 994 nM (active).

By AC50 is commonly meant the concentration at which the activity in the assay is half-maximal.

The values are drawn from PubChem BioAssay (EPA / NIEHS).
